# DT40 TDP1 no CPT = qHTS for Inhibitors of human tyrosyl-DNA phosphodiesterase 1 (TDP1): qHTS in cells in absence of CPT; DT40 Tdp1-/- hTDP1 cells, no CPT, ATP luminescence, 48 h; Potency, µM (doses to about 46.2 µM), without a hit: top-dose activity change, negative = growth inhibition, most hits filed as inhibitors; actives 15% (n = 420,000); AID 686978, 2013; further: potency means the concentration at half of the fitted maximal effect; nearly all actives have a fitted effect of over 55% in size
#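 Stably hTDP1-transfected Tdp1-null chicken DT40 cells were treated with library compounds minus camptothecin and grown for at least 48 hr at 37 °C, after which cellular ATP was quantified by luminescence.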
# HT1080-NT tox = kills 2HG-producing HT-1080-NT fibrosarcoma cells; HT-1080-NT fibrosarcoma viability, CellTiter-Glo ATP luminescence, 48 h; Potency, µM (top dose mostly 46.1 µM), for the others: top-dose activity, negative = less viability, usual class: cytotoxic; actives 1.6% (n = 360,000);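 further: NT is the 2HG producing partner of a matched IDH1 knockdown line; potency means the concentration at half of the fitted maximal effect; 0% = DMSO-treated cells and -100% = media-only wells without cells; nearly all actives have a fitted effect of over 55% in size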
#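 750 cells/well, RPMI + 5% FBS; 2 h settle, compound pin-transfer, 48 h at 37 degrees C. CellTiter-Glo 10 min RT, luminescence. Normalized to DMSO and media-only wells.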
# IL-1B inflam inh = inflammasome signaling inhibition, IL-1 beta readout. actives 4.7% (n = 360,000). THP-1 LPS/ATP IL-1B secretion, AlphaLISA, 16 h; stronger effect = lower value. activity change, % at 57.5 µM. AID 743279; in the data active means activity change below about -50%; inconclusive means mostly about -30% to -49%
#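 Secreted IL-1B measured by AlphaLISA bead assay after 16 h compound exposure of THP-1 cells; compounds (final up to 57.5 uM) added 1 h before LPS (250 ng/mL) and ATP (1.25 mM) stimulation; lower signal means less secretion.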
# ELG1 repair inh = blocks ELG1-dependent DNA repair in HEK293T cells; HEK293T ELG1-luciferase reporter, luminescence, 16 h; DNA damage induced by 5-fluorouridine; Potency, µM (top dose mostly 46.1 µM), inactives show at the top dose activity change, negative = inhibition, most hits filed as inhibitors; actives 2.3% (n = 330,000); AID 504467; further: potency means the concentration at half of the fitted maximal effect; nearly all actives have a fitted effect of over 55% in size
#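 Luminescence from the luciferase reporter, measured 30 min after ONE-Glo reagent at room temperature, was the read-out. Beforehand, 2,000 cells per well were exposed for 16 hr at 37 °C to 5-fluorouridine together with compound or vehicle.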
# TDP1 cell CPT = DT40-hTDP1 cell growth loss with CPT; chicken DT40 Tdp1-/-;hTDP1 cells + 20 nM CPT, ATP luminescence, 48 h; Potency, µM (top dose mostly 46.2 µM), inactives show at the top dose activity change, negative = growth inhibition, hits mostly inhibitors; actives 12% (n = 420,000); further: potency means the concentration at half of the fitted maximal effect; nearly all actives have a fitted effect of over 55% in size
#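 Chicken DT40 Tdp1-/- cells complemented with human TDP1, 400 cells/well, exposed to compounds plus 20 nM camptothecin for at least 48 h at 37 C; viability read as ATP content by CellTiter-Glo luminescence.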
# HT1080 IDH1KD tx = toxicity to HT-1080 IDH1 knockdown cells (counter line); HT-1080 IDH1 knockdown viability, ATP luminescence, 48 h; Potency, µM (top dose mostly 46.1 µM), for inactives: at the top dose activity, negative = toxicity, usual class: cytotoxic; actives 2% (n = 360,000);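 further: potency means the concentration at half of the fitted maximal effect; 0% = DMSO wells and -100% = cell-free medium wells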
#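 % activity derives from luminescence (CellTiter-Glo), normalised to DMSO and no-cell wells. HT-1080-IDH1KD cells, 750/well, had 48 h compound exposure at 37 °C.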
# The depositor's hits bear a star; ? = inconclusive; nt = no result given; [ ] = another dose, or the depositor's remark. In the library only some 19% were active in any assay of this set; here they are far more common. Unless noted, the call rests on the fitted dose curve; in most records, active means well fitted curve in the direction sought with a large enough effect; inconclusive means small, poorly fitted or top-dose-only effect, or another doubt; inactive means no such curve, though single readings can be large; an effect the other way counts as inactive or inconclusive. Unless noted, on the % scale 0 is the no-effect control and ±100 the full control effect.
SMILES,DT40 TDP1 no CPT,HT1080-NT tox,IL-1B inflam inh,ELG1 repair inh,TDP1 cell CPT,HT1080 IDH1KD tx
Cc1ccc2[nH]c3c(N4CCc5ccccc5C4)ncnc3c2c1,3.66µM*,20.6µM*,-83.2*,?,2.91µM*,-7.8%
Cc1ccc(S(=O)(=O)N2CCN(C(=O)c3cc(S(=O)(=O)N(C)C)ccc3N3CCCC3)CC2)cc1,-28.8%,1.7%,-16.2,6.1%,-11.5%,5.0%
O=C1CN(C(=O)c2ccccc2[N+](=O)[O-])C(c2ccccc2)c2cc(Br)ccc2N1 (stereo unspecified),?,-12.7%,25.2,18.3µM*,20.6µM*,-8.5%
COCCNC(=O)CCCn1c(SCC(=O)c2ccc(F)cc2)nc2c(sc3ccccc32)c1=O,-14.7%,nt,nt,nt,-13.2%,nt
O=C(NCCCO)C(=O)Nc1cc2c3c(c1)CCC(=O)N3CCC2,8.5%,0.6%,19.2,?,10.6%,1.8%
CC(C)NC(=O)Nc1ccc2c(c1)C(=O)N([C@H](C)CO)C[C@H](C)[C@@H](CN(C)Cc1ccc3c(c1)OCO3)OCCCC[C@@H](C)O2,-25.2%,-1.1%,-7.4,nt,-4.3%,-0.7%
COc1ccc(S(=O)(=O)Nc2cccc3c2O[C@H](CN(C)S(=O)(=O)c2ccc(Cl)cc2)[C@H](C)CN([C@H](C)CO)C3=O)cc1,18.4µM*,-8.4%,-17.6,-9.7%,?,-9.1%
Cc1nn2c(=O)cc(COC(=O)c3cccc(NC(=O)c4cccs4)c3)nc2s1,11.6µM*,nt,nt,nt,11.6µM*,nt
CCc1ccc(NS(=O)(=O)c2ccc3[nH]cc(C(=O)NC4CCCC4)c(=O)c3c2)cc1,?,nt,nt,nt,-22.7%,nt
Cc1nc([N+](=O)[O-])cn1CC(=O)c1ccc2c(c1)OCCO2,-6.8%,nt,nt,nt,-14.7%,nt
CCCCn1nc(NC(=O)c2cccs2)c2cc3ccccc3nc21,18.4µM*,?,-93.9*,?,20.6µM*,?
COc1ccc(S(=O)(=O)N2CCc3ccccc32)cc1NC(C)=O,-29.5%,9.2µM*,20.4,-4.9%,-3.0%,?
O=C1NC[C@H](CCCCN2C[C@H](Cc3ccc(O)cc3)N(CCC3CCCCC3)C(=O)C2=O)N(CCc2ccccc2)C1=O,2.1%,13.0%,-6.0,nt,-2.9%,10.8%
O=C1OCC(c2ccccc2)=C1c1ccccc1,-10.2%,6.2%,19.6,2.1%,-1.4%,-0.6%
CCCCN(C(=O)C1=CC=CN2CCS(=O)(=O)N=C12)c1ccccc1,?,-6.6%,2.4,?,5.1%,-1.5%
CCOc1cc2ccccc2cc1C(=O)OCC(=O)Nc1ccc(Br)cc1,-5.1%,nt,nt,nt,-28.6%,nt
CC(=O)c1ccc(C(=O)NCc2nc(-c3ccccc3NC(=O)c3cc(C)oc3C)oc2C)cc1,-6.8%,nt,nt,nt,-0.7%[9.04 µM],nt
COc1cc(C2c3c(oc4ccccc4c3=O)C(=O)N2c2nncs2)cc(OC)c1OC (stereo unspecified),5.2%,nt,nt,nt,4.1%,nt
Cc1cccc(CNC(=O)c2ccc3c(c2)c(C)c(C)n3Cc2ccccc2)c1,?,nt,nt,nt,20.6µM*,nt
Cn1cc(S(=O)(=O)N2CCCC2)cc1C(=O)Nc1ccc(C(F)(F)F)cc1,?,nt,nt,nt,29.1µM*,nt
CC(=O)N1CCN(C(=O)OC2CC3CC2[C@H]2CCCCN2C3=O)CC1 (stereo partly specified),-1.1%,18.8%,45.2,nt,0.4%,11.3%
CCc1ccc(N(C(=O)CCC(=O)Nc2cc(C)on2)C(C(=O)NC(C)(C)C)c2ccc(OC)cc2)cc1 (stereo unspecified),20.6µM*,-19.9%,17.3,-24.6%,?,-23.4%
CCOC(=O)c1ccc(NC(=O)CCn2nnc3ccccc32)cc1,-10.3%,-23.7%,3.4,18.9%,-2.2%,-19.8%
CC(=O)c1nc(-c2ccccc2)sc1C,12.0%,10.3%,-0.6,14.8%,3.2%,8.3%
C=CCOC(=O)Cn1cnc2c(sc3nc(C)cc(C)c32)c1=O,-16.9%,-12.0%,-70.9*,2.9%,4.7%,-11.6%
SMILES,DT40 TDP1 no CPT,HT1080-NT tox,IL-1B inflam inh,ELG1 repair inh,TDP1 cell CPT,HT1080 IDH1KD tx
CNC(=S)N/N=C/c1ccc(-c2ccc(Cl)c([N+](=O)[O-])c2)o1,9.2µM*,-3.9%,-53.8*,?,8.2µM*,10.9%
Cc1ccc(S(=O)(=O)N2CCCCC2)cc1NC(=O)CSc1nnc(C2CC2)n1C,-17.8%,-0.9%,23.2,11.5%,-20.5%,-1.9%
Cc1cc(C(=O)COC(=O)c2ccccc2O)c(C)n1CC1CCCO1 (stereo unspecified),-24.9%,-2.9%[9.24 µM],-6.7,?,?,?
C=CCn1c2ccccc2c2nnc(SCCN3CCOCC3)nc21,?,0.2%,-70.7*,-20.8%,-25.8%,-2.6%
Cc1cc(C(=O)COC(=O)c2cnccn2)c(C)n1-c1ccc(Br)cc1,?,8.0%,13.0,7.4%,-9.5%,-7.0%
CC1CCCCN1CCCNC(=O)c1sc2ncccc2c1-n1cccc1 (stereo unspecified),-22.8%,nt,nt,nt,-23.9%,nt
COC(=O)c1ccc(NC(=O)C2CCN(C(=O)Nc3ccccc3)CC2)cc1,-29.3%,4.3%,51.4,3.0%,-11.2%,0.3%
CCOc1ccc(NC(=O)CSC2=Nc3ccccc3C3=NC(CCC(=O)NCc4cccs4)C(=O)N23)cc1 (stereo unspecified),-12.9%,nt,nt,nt,-2.4%,nt
CCC(C)(C)C1CCC2(CC1)NC(=O)N(CC(=O)N(C)Cc1ccc3c(c1)OCCO3)C2=O (stereo unspecified),20.6µM*,4.0%,-17.4,11.6µM*,?,11.7%
O=S(=O)(Nc1cc(Cl)ccc1N1CCCCC1)c1cccs1,-29.9%,0.5%,-11.4,9.4%,-23.2%,-9.1%
CC(C)COc1ccc(C(=O)N(Cc2ccco2)C2CCS(=O)(=O)C2)cc1 (stereo unspecified),16.4µM*,-1.0%,2.4,?,?,-2.3%
